In PubChem BioAssay (Tox21):
Records with an inconclusive call do not appear. The source made the active and inactive calls. The call rests on the fitted dose curve; in most records, active means well fitted curve in the direction sought with a large enough effect in the repeat runs; inconclusive means weak or mixed curves; inactive means no such curve, though single readings can be large; an effect the other way counts as inactive or inconclusive.
On the % scale 0 is the no-effect control and ±100 the full control effect.

Each compound was assayed against Nuclear receptor subfamily 1 group I member 2 (Rattus norvegicus) (UniProt Q9R1A7) (assay: Rat pregnane X receptor (rPXR) activation by small molecules, qHTS assay (AID 1346983; further: nearly all actives have a fitted effect of over 20% in size)). Conditions: rPXR luciferase reporter cells, One-Glo luminescence, 24 h; max activation: stronger effect = higher value.
Chain of Nuclear receptor subfamily 1 group I member 2 (Rattus norvegicus) (Q9R1A7 whole entry, looked up): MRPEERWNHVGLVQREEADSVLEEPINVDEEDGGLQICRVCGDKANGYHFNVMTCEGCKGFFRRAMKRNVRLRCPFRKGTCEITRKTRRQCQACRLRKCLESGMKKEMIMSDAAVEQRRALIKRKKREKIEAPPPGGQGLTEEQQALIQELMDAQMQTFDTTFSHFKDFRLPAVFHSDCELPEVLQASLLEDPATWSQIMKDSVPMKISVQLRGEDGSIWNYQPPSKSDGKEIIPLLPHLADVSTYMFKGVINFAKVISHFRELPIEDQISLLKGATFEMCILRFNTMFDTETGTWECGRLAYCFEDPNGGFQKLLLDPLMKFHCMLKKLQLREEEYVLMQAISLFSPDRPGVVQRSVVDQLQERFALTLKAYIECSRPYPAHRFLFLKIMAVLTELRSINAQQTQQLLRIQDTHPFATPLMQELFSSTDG
Procedure, shortened: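 Luminescent readout (One-Glo luciferase, 30 min room temperature) followed 24 hr compound treatment at 37 C of rPXR cells plated 2,000 per well and preincubated 5hr; qHTS format with compounds delivered in DMSO.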
For `CN(c1nccc(=O)[nH]1)C1CCN(c2nc3ccccc3n2Cc2ccc(F)cc2)CC1`, the max activation was -3.1% (inactive). With `CC1(C)CCC(C)(C)c2cc(NC(=O)c3ccc(C(=O)O)cc3)ccc21` the max activation was -8.01% (inactive). For `O=C(c1ccccc1)c1ccc2n1CCC2C(=O)O` (stereo unspecified), the max activation was 4.49% (inactive). `CCN(CC)C(C)CN1c2ccccc2Sc2ccccc21` (stereo unspecified) was tested, and the max activation was -0.328% (inactive). For `O=C(Nc1ccccc1)OCC(CN1CCCCC1)OC(=O)Nc1ccccc1` (stereo unspecified), the max activation was 0.646% (inactive). For `Cc1nc2ccccc2n1Cc1ccc(Cl)cc1`, the max activation was -21.8% (inactive). For `Cc1ccccn1`, the max activation was -5.22% (inactive). `O=C(O)Cc1cc(I)c(Oc2ccc(O)c(I)c2)c(I)c1` was tested, and the max activation was -1.77% (inactive). For `CC(=O)N(O)CCCCCNC(=O)CCC(=O)N(O)CCCCCNC(=O)CCC(=O)N(O)CCCCCN`, the max activation was -2.68% (inactive). With `CN(C)CC[C@@H](c1ccc(Br)cc1)c1ccccn1` the max activation was -1.37% (inactive).

The compounds below were run against Nuclear receptor subfamily 1 group I member 2 (Homo sapiens) (UniProt O75469) (assay: CYP3A4 induction through human pregnane X receptor (PXR) by small molecules, qHTS assay (AID 1346984; further: nearly all actives have a fitted effect of over 40% in size; further: potency means the concentration at half of the fitted maximal effect)). Conditions: DPX-2 HepG2 PXR, CYP3A4-luciferin luminescence, 24 h; series mostly up to 46.1 µM; activation: at the top concentration.
Procedure, shortened: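 Luminescence readout: luciferase signal after One-Glo (30 min, room temperature), following 3 h at 37C with 3uM final Luciferin-IPA P450 substrate. Cells were DPX-2 (HepG2, PXR/CYP3A4-luc co-transfected) dosed for 24 h.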
In the case of `CN(c1nccc(=O)[nH]1)C1CCN(c2nc3ccccc3n2Cc2ccc(F)cc2)CC1`, the “activation” value was 6.7% (inactive). In the case of `CC1(C)CCC(C)(C)c2cc(NC(=O)c3ccc(C(=O)O)cc3)ccc21`, the “activation” value was -10.5% (inactive). In the case of `O=C(c1ccccc1)c1ccc2n1CCC2C(=O)O` (stereo unspecified), the “activation” value was -20.1% [at 20.6 µM] (inactive). For `CCN(CC)C(C)CN1c2ccccc2Sc2ccccc21` (stereo unspecified), the Potency was 3.98 µM (active). For `O=C(Nc1ccccc1)OCC(CN1CCCCC1)OC(=O)Nc1ccccc1` (stereo unspecified), the Potency was 10 µM (active). `Cc1nc2ccccc2n1Cc1ccc(Cl)cc1` was tested, and the “activation” value was -10.7% (inactive). With `CN1CCN(C2=Nc3ccccc3Sc3ccc(Cl)cc32)CC1` the Potency was 22.4 µM (active). `CC(=O)N(O)CCCCCNC(=O)CCC(=O)N(O)CCCCCNC(=O)CCC(=O)N(O)CCCCCN` was tested, and the “activation” value was -11.6% [at 20.6 µM] (inactive). In the case of `O=S1(=O)c2cccc3cccc(c23)N1CCCN1CCN(c2ccc(F)cc2)CC1`, the “activation” value was -3.54% (inactive). For `c1ccc(-c2nc[nH]c2-c2ccccc2)cc1`, the “activation” value was -7.17% (inactive).

The compounds below were run against Nuclear receptor subfamily 1 group I member 2 (Homo sapiens) (UniProt O75469) (assay: Human pregnane X receptor (PXR) activation by small molecules, qHTS assay (AID 1346985; further: nearly all actives have a fitted effect of over 40% in size; further: potency means the concentration at half of the fitted maximal effect)). Conditions: DPX-2 HepG2 CYP3A4-luciferase, 24 h; series mostly up to 38.3 µM; activation: at the top concentration.
Procedure, shortened: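 DPX-2 cells (HepG2 co-transfected with a PXR response element and a CYP3A4-promoter luciferase construct) were seeded at 2,000 per well, rested 5 hr at 37C, then exposed to DMSO-dissolved compounds for 24 hr. Activation was read as luciferase luminescence.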
In the case of `CN(c1nccc(=O)[nH]1)C1CCN(c2nc3ccccc3n2Cc2ccc(F)cc2)CC1`, the “activation” value was 11.2% (inactive). With `CC1(C)CCC(C)(C)c2cc(NC(=O)c3ccc(C(=O)O)cc3)ccc21` the “activation” value was -3.55% (inactive). With `O=C(c1ccccc1)c1ccc2n1CCC2C(=O)O` (stereo unspecified) the “activation” value was 3.73% [at 17.1 µM] (inactive). With `CCN(CC)C(C)CN1c2ccccc2Sc2ccccc21` (stereo unspecified) the “activation” value was 6.02% [at 17.1 µM] (inactive). For `Cc1nc2ccccc2n1Cc1ccc(Cl)cc1`, the “activation” value was 8.91% (inactive). With `CN1CCN(C2=Nc3ccccc3Sc3ccc(Cl)cc32)CC1` the Potency was 25.1 µM (active). With `CC(=O)N(O)CCCCCNC(=O)CCC(=O)N(O)CCCCCNC(=O)CCC(=O)N(O)CCCCCN` the “activation” value was -3.58% [at 17.1 µM] (inactive). `O=S1(=O)c2cccc3cccc(c23)N1CCCN1CCN(c2ccc(F)cc2)CC1` was tested, and the Potency was 15.8 µM (active). `CN(C)CC[C@@H](c1ccc(Br)cc1)c1ccccn1` was tested, and the “activation” value was 17.8% (inactive). With `c1ccc(-c2nc[nH]c2-c2ccccc2)cc1` the “activation” value was 12.8% (inactive).

What follows are compounds tested against Cytochrome P450 2D6 (Homo sapiens) (UniProt P10635) (assay: Cytochrome P450 Family 2 Subfamily D Member 6 (CYP2D6) small molecule antagonists: luciferase reporter qHTS assay (AID 1671196; further: nearly all actives have a fitted effect of over 50% in size; further: potency means the concentration at half of the fitted maximal effect)). Conditions: P450-Glo CYP2D6 enzyme assay, luciferin luminescence, 1 h; series mostly up to 115 µM; activity change, negative = inhibition: at the top concentration.
Chain of Cytochrome P450 2D6 (Homo sapiens) (P10635 whole entry, looked up): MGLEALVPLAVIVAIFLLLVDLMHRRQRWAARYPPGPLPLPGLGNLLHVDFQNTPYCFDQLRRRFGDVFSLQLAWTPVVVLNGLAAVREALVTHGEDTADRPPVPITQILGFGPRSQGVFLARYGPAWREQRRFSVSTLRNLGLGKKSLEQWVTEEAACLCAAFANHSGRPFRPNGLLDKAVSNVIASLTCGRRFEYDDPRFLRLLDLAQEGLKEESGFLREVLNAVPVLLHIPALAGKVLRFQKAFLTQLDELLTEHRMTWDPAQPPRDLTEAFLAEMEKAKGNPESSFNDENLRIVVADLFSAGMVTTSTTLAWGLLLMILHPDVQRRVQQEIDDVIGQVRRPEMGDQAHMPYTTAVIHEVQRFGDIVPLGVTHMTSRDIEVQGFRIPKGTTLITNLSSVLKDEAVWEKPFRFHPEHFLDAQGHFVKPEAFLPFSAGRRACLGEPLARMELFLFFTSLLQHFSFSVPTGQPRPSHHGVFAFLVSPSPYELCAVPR
Procedure, shortened: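 Read-out is luminescence from luciferin formed by CYP2D6 turnover of a proluciferin substrate, recorded as relative luminescence units. Reactions ran 1 h at room temperature after NADPH regeneration solution was added.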
In the case of `CN(c1nccc(=O)[nH]1)C1CCN(c2nc3ccccc3n2Cc2ccc(F)cc2)CC1`, the Potency was 12.3 µM (active). With `CC1(C)CCC(C)(C)c2cc(NC(=O)c3ccc(C(=O)O)cc3)ccc21` the “activity change, negative = inhibition” value was -13.5% [at 53 µM] (inactive). `CCCCOC(=O)c1ccccc1C(=O)OCC(CC)CCCC` (stereo unspecified) was tested, and the “activity change, negative = inhibition” value was -20.9% (inactive). In the case of `O=C(c1ccccc1)c1ccc2n1CCC2C(=O)O` (stereo unspecified), the “activity change, negative = inhibition” value was -25.5% [at 53 µM] (inactive). `CCN(CC)C(C)CN1c2ccccc2Sc2ccccc21` (stereo unspecified) was tested, and the Potency was 30.9 µM (active). For `O=C(Nc1ccccc1)OCC(CN1CCCCC1)OC(=O)Nc1ccccc1` (stereo unspecified), the Potency was 0.436 µM (active). In the case of `Cc1nc2ccccc2n1Cc1ccc(Cl)cc1`, the Potency was 15.5 µM (active). In the case of `COCCCCCCCCOCCC[Si](C)(O[Si](C)(C)C)O[Si](C)(C)C`, the “activity change, negative = inhibition” value was -24% (inactive). `CCCCCCOC(=O)CCC` was tested, and the “activity change, negative = inhibition” value was 0.543% (inactive). `COCCO` was tested, and the “activity change, negative = inhibition” value was 0.145% (inactive). `C=C(C)C(=O)OCCN(C)C` was tested, and the “activity change, negative = inhibition” value was -8.12% (inactive). `CC(C)(C)c1ccc(S)cc1` was tested, and the “activity change, negative = inhibition” value was -26.6% (inactive). In the case of `CCOc1ccc2[nH]cc(C(=O)NCc3ccccc3)c(=O)c2n1`, the “activity change, negative = inhibition” value was -7.15% (inactive). With `O=c1[nH]cnc2ccccc12` the “activity change, negative = inhibition” value was -6.46% (inactive). For `CN1CCN(C2=Nc3ccccc3Sc3ccc(Cl)cc32)CC1`, the Potency was 15.5 µM (active). With `CCC(C)N(C)C(=O)c1cc2ccccc2c(-c2ccccc2Cl)n1` (stereo unspecified) the “activity change, negative = inhibition” value was -13.6% [at 53 µM] (inactive). For `N#Cc1c(F)cccc1F`, the “activity change, negative = inhibition” value was -13.3% (inactive). With `S=C(S)NCCNC(=S)S` the “activity change, negative = inhibition” value was -17% (inactive). `O=S1(=O)c2cccc3cccc(c23)N1CCCN1CCN(c2ccc(F)cc2)CC1` was tested, and the Potency was 1.55 µM (active). For `C=CCCCCCC`, the “activity change, negative = inhibition” value was -21.2% (inactive). With `CN(C)CC[C@@H](c1ccc(Br)cc1)c1ccccn1` the Potency was 3.89 µM (active). In the case of `O=C(O)C(c1ccc(Cl)cc1)c1ccc(Cl)cc1`, the “activity change, negative = inhibition” value was -18.7% (inactive). For `O=C(NS(=O)(=O)/C=C/c1cccs1)c1ccc(F)cc1Br`, the “activity change, negative = inhibition” value was -10.6% (inactive). With `CC(=O)OC/C=C/c1ccccc1` the “activity change, negative = inhibition” value was -1.75% (inactive). With `CC(=O)OCCc1ccccc1` the “activity change, negative = inhibition” value was -1.49% (inactive). `Cc1ccc(C(C)c2ccc(C)c(C)c2)cc1C` was tested, and the “activity change, negative = inhibition” value was -14.8% (inactive).
